Bioassay records from PubChem BioAssay.
This is a sample that favours compounds with a hit; in the whole collection about 8.7% have one here.
Vaccinia Venus: qHTS for Stage-Specific Inhibitors of Vaccinia Orthopoxvirus: Venus Reporter Primary qHTS. Vaccinia virus Venus reporter expression, fluorescence. Potency, µM (series often up to 36.5 µM), for inactives: top-dose activity change, negative = inhibition, hits mostly inhibitors. actives 0.46% (n = 330,000); calls by dose curve; tested in A549 cells; note: nearly all actives have a fitted effect of over 30% in size
Pf growth 96h: Primary qHTS for delayed death inhibitors of the malarial parasite plastid, 96 hour incubation. P. falciparum luciferase reporter growth, 96 h. Potency, µM (doses to about 28.7 µM), for inactives: at the top dose activity change, negative = inhibition, usual class: inhibitors. actives 6.9% (n = 320,000). AID 504834, 2011
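Cell-based qHTS: luciferase-tagged P. falciparum in erythrocytes (2% hematocrit, 0.05% parasitemia final) incubated with compounds for 96 hours, 37 C, 5% CO2; luciferase detection reagent then added and luminescence measured.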
Pf growth 48h: Primary qHTS for delayed death inhibitors of the malarial parasite plastid, 48 hour incubation; P. falciparum luciferase growth in erythrocytes, 48 h; Potency, µM (highest dose often 28.7 µM), without a hit: at the highest dose activity change, negative = inhibition, hits mostly inhibitors; actives 5.9% (n = 310,000)
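Firefly luciferase activity from engineered P. falciparum reports growth; inhibitors lower the luminescent signal. Cultures contained 2% hematocrit erythrocytes at 0.1% final parasitemia.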
AMA1-RON2 inh: qHTS for Inhibitors of AMA1-RON; Towards Development of Antimalarial Drug Lead: Primary Screen. AlphaScreen AMA1-biotinylated RON2 peptide binding. actives 0.2% (n = 360,000). Potency, µM (top dose mostly 58.2 µM), for inactives: top-dose activity change, negative = inhibition, most hits filed as inhibitors. Plasmodium falciparum AMA1 (3D7) - RON2 peptide interaction;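 note: 0% = vehicle wells and -100% = peptide control; nearly all actives have a fitted effect of over 45% in size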
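AMA1 (3D7) with his tag at 25 nM final met compounds first, then biotinylated RON2 peptide at 25 nM; detection used donor plus acceptor beads, 10 µg/mL apiece, read by AlphaScreen after 30 min at room temperature.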
Vaccinia mCherry: qHTS for Stage-Specific Inhibitors of Vaccinia Orthopoxvirus: mCherry Reporter Primary qHTS; AID 720579, 2013; actives 0.63% (n = 310,000); Vaccinia virus mCherry reporter infection, fluorescence; Potency, µM (titrated, usually from 36.5 µM), inactives show top-dose activity change, negative = inhibition, most hits filed as inhibitors; calls by dose curve; tested in A549 cells; note: nearly all actives have a fitted effect of over 35% in size
Numbers without * were called inactive; i = inactive; ? = inconclusive; . = no result shown; [ ] = remark or other dose. Unless noted, calls come from the whole dose curve; as a rule, active = well fitted curve in the direction sought with a large enough effect; inconclusive = small, poorly fitted or top-dose-only effect, or another doubt; inactive = no such curve, though single readings can be large; an effect the other way counts as inactive or inconclusive. Unless noted, % is set by controls: 0 for no effect and ±100 for the full control effect; potency is the fitted concentration of half-maximal effect.

SMILES	Vaccinia Venus	Pf growth 96h	Pf growth 48h	AMA1-RON2 inh	Vaccinia mCherry
COc1cc2cc(CN(Cc3cccnc3)C(=O)NCc3ccccc3)c(=O)[nH]c2cc1OC	-2%	?	9.3µM*	-5%	.
N#Cc1ccc(OCC(=O)Nc2nc(-c3cccnc3)cs2)cc1	.	?	12µM*	-7%	.
Cc1ccc(Cn2ccc(=O)c(OCc3c(Cl)cccc3Cl)c2C)cc1	-29%	4.1µM*	.	-2%	.
Cc1cccc(NC(=O)c2ccc(NC(C)c3ccccc3)c([N+](=O)[O-])c2)n1 (stereo not given)	-22%	-2%	9.3µM*	3%	-1%
N/C(Cc1ccccc1)=N\OC(=O)c1cccc2ccccc12	-6%	4.7µM*	3.3µM*	72%	?
Cc1ccc(-c2c(C(=O)N/N=C/c3ccc4c(c3)OCO4)nnn2-c2nonc2N)cc1	.	?	?	5%	.
COc1ccc(-c2cc(C(F)(F)F)nc(-n3nc(C(F)(F)F)cc3C)n2)cc1	-7%	.	.	.	-8%
O=C(Nc1ccc2oc(=O)ccc2c1)c1ccc(-c2cccc([N+](=O)[O-])c2)o1	-13%[7.34 µM]	?	4.1µM*	7%	i[7.34 µM]
CC(=O)N1CC=C2C(C#N)=C(N)C(C#N)(C#N)C(CCc3ccccc3)C2C1 (stereo not given)	-2%	-7%	-28%	-4%	i
CCC(=O)Nc1ccccc1-c1nc2ccccc2n(C(C)C(=O)Nc2cccc(Cl)c2C)c1=O (stereo not given)	-15%	.	.	.	i
CCCCCc1ccc(OCCC[n+]2ccccc2)c(CCCCC)c1	10µM*	?	1.9µM*	-1%	10µM*
COc1cc(C2CC(=O)N(CC(=O)NCC3CCCO3)c3ccccc3S2)cc(OC)c1OC (stereo not given)	-20%	6%	?	5%	i
O=C(Cn1[nH]c(=O)c2ccccc2c1=O)NC1CCCCCC1	-24%	.	70%	14%	.
Cc1ccc(C(=O)Nc2cccnc2)cc1S(=O)(=O)N1CCCCC1	-17%	2.1µM*	?	19%	-16%
CCOC(=O)c1[nH]c(C)c(C)c1C	.	12µM*	19%	10%	.
Cc1ccccc1OCCC(=O)Nc1ccc(N2CCOCC2)cc1N1CCOCC1	-14%	-7%	?	5%	-20%
Cc1ccccc1CS(=O)(=O)c1cnc2ccccc2n1	?	.	15µM*	34%	.
O=C(CN1CCC(NC(=O)c2ccccc2F)CC1)NCc1ccc(F)cc1	-14%	.	13µM*	22%	-11%
O=C1ON=C(c2ccccc2)/C1=C/c1ccc(-c2ccccc2[N+](=O)[O-])o1	-26%	8.3µM*	?	?	-28%
Cc1nc2ccccc2c(=O)n1-c1ccc([N+](=O)[O-])cc1	3%	15µM*	-7%	3%	13%
Cc1ccccc1OCCn1c(=N)n(C(C)C)c2ccccc21	-12%[7.34 µM]	.	.	.	-15%[7.34 µM]
Cc1ccc(NC(=O)c2cccc(OCc3c(C)noc3C)c2)cc1	-15%	2%	.	-14%	-21%
CCOC(=O)N1CCC(NC(=O)c2ccc3c(c2)N(Cc2ccc(Cl)cc2)C(=O)c2ccccc2S3(=O)=O)CC1	?	.	.	.	-28%
CCc1c(C)c2cc(Cl)c(O)c(CN3CCCCC3)c2oc1=O	.	-21%	-2%	1%	.
O=C1CCCC(=O)N1c1ccc(O)cc1	.	12µM*	34%	3%	.
O=C(C1CC1)N1CCC(c2nc(-c3ccc(S(=O)(=O)N4CCCC4)cc3)no2)CC1	-7%	?	.	-1%	i
Cc1cccc(COc2ccccc2C(=O)N(C)CC(=O)Nc2cccc(F)c2)c1	.	4.1µM*	?	1%	.
Cc1ccc(/C=C/c2onc(C)c2S(=O)(=O)N2CCC(C(=O)Nc3ccccc3C(F)(F)F)CC2)cc1	-22%	.	.	.	-20%
O=C1SC(Nc2ccccc2)C(=O)N1c1ccccc1 (stereo not given)	-11%	.	.	.	-13%
